Consider 14 compounds from PubChem BioAssay (NCI).

About 83,000 compounds went through this panel and 20% of them were active in at least one assay; those are over-represented in the sample as a whole.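 Assay: single dose, 48 h. Readout: percent growth (0 = no net growth; negative = cell death). Active: <10.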 Values without a mark were called inactive. The source made the active and inactive calls.

Test systems include SR leukemia; RPMI-8226 leukemia; OVCAR-8 ovarian; OVCAR-5 ovarian; OVCAR-4 ovarian; SK-OV-3 ovarian; IGROV1 ovarian; OVCAR-3 ovarian; HS 578T breast; NCI/ADR-RES ovarian.
Common to all, as to experiment: NCI-60 one-dose screen, 48 h (100 = growth as untreated, 0 = no growth, -100 = all killed)
What all share (details): 10 µM unless noted

On to `Clc1cc(Cl)c(Cl)c(-c2nnc(SCc3ccncc3Br)o2)c1`, for which the growth in the experiment on SR leukemia is -26.8% (active); in the experiment with RPMI-8226 leukemia, 72.9%; with OVCAR-8 ovarian it was 120%; in the experiment on OVCAR-5 ovarian it was 80.1%; in the experiment on OVCAR-4 ovarian it was 90.6%; in the experiment on SK-OV-3 ovarian it was 101%. The growth in the experiment with IGROV1 ovarian is 72.9%; with OVCAR-3 ovarian, 89%; in the experiment with HS 578T breast, 90.4%; in the experiment with NCI/ADR-RES ovarian, 89.6%.
Turning to `Cc1nc2sc(C(=O)Nc3cccc4ccccc34)c(N)c2cc1C(O)c1ccccc1` (stereo not given), the growth in the experiment with SR leukemia is -1.98% (active); in the experiment with RPMI-8226 leukemia it was 0.145% (active); in the experiment with OVCAR-8 ovarian, 5.13% (active); in the experiment with OVCAR-5 ovarian, 37.4%; in the experiment with OVCAR-4 ovarian, 60%; in the experiment on SK-OV-3 ovarian, 8.83% (active). The growth in the experiment with IGROV1 ovarian was 14.4%; in the experiment on OVCAR-3 ovarian it was -5.29% (active); in the experiment on HS 578T breast it was 8.1% (active); in the experiment with NCI/ADR-RES ovarian, 2.93% (active).
As to `Oc1ccc(Cl)cc1/C=N\NC(=S)N/N=C/c1cc(Cl)ccc1O`, the growth in the experiment with SR leukemia is 20.2%; in the experiment on RPMI-8226 leukemia, 29.8%; in the experiment with OVCAR-8 ovarian, 17.6%; in the experiment on OVCAR-5 ovarian, 69.7%; with OVCAR-4 ovarian, 29.6%; in the experiment on SK-OV-3 ovarian it was 58.6%. Moreover, the growth was 22.2% in the experiment with IGROV1 ovarian, 12.7% in the experiment with OVCAR-3 ovarian, 57.9% in the experiment with HS 578T breast and 14.7% in the experiment with NCI/ADR-RES ovarian.
With `C=CC(=O)N1CCN(c2cccc(Oc3nccc(Nc4nnc(-c5ccc(Br)cc5)s4)n3)c2)CC1`, the growth with SR leukemia is 29.9%; in the experiment with RPMI-8226 leukemia it was 50.4%; in the experiment on OVCAR-8 ovarian, 66%; in the experiment on OVCAR-5 ovarian, 89.9%; with OVCAR-4 ovarian, 88.9%; with SK-OV-3 ovarian, 80.2%. The growth with IGROV1 ovarian was 55.9%; in the experiment on OVCAR-3 ovarian it was 19.2%; with HS 578T breast it was 67.5%; in the experiment with NCI/ADR-RES ovarian, 48.4%.
Turning to `O=C(/C=C/c1cn(-c2ccccc2)nc1-c1ccc(Cl)cc1)c1ccc(F)cc1`, the growth in the experiment with SR leukemia is 40.8%; in the experiment on RPMI-8226 leukemia, 67.5%; in the experiment on OVCAR-8 ovarian it was 80.6%; with OVCAR-5 ovarian, 99.3%; with OVCAR-4 ovarian, 71.9%; in the experiment with SK-OV-3 ovarian, 82.6%. In addition, the growth with IGROV1 ovarian is 81.1%; in the experiment with OVCAR-3 ovarian it was 78.8%; with HS 578T breast it was 95.7%; in the experiment with NCI/ADR-RES ovarian, 69.8%.
With `CCCCNCCCCCNc1cc(OC)cc2cccnc12`, the growth was 71.1% in the experiment with SR leukemia; 76.9% with RPMI-8226 leukemia; 99.3% with OVCAR-8 ovarian; 91.4% with OVCAR-5 ovarian; 60.1% with OVCAR-4 ovarian; 95.2% with SK-OV-3 ovarian. Also, the growth in the experiment on IGROV1 ovarian is 118%; with OVCAR-3 ovarian, 107%; with HS 578T breast, 99%; in the experiment on NCI/ADR-RES ovarian it was 95.9%.
As for `O=C1c2ccc3c4c5ccc(c24)C(=O)N1CCCOCCCCOCCCNCc1ccc(cc1)CNCCCOCCCCOCCCN(C3=O)C5=O`, the growth with SR leukemia was -10.9% (active); with RPMI-8226 leukemia it was 3.9% (active); with OVCAR-8 ovarian it was -29.6% (active); in the experiment with OVCAR-5 ovarian, -63.3% (active); in the experiment on OVCAR-4 ovarian, -97.8% (active); with SK-OV-3 ovarian, 12.9%. Moreover, the growth in the experiment with IGROV1 ovarian is -78.4% (active); in the experiment with OVCAR-3 ovarian it was -27.2% (active); in the experiment with HS 578T breast, 85.6%; with NCI/ADR-RES ovarian, 90%.
For `C=C(CBr)[C@@H]1CC[C@]2(C(=O)O)CC[C@]3(C)[C@H](CC[C@@H]4[C@@]5(C)CCC(=O)C(C)(C)[C@@H]5CC[C@]43C)[C@@H]12`, the growth in the experiment on SR leukemia is 60%; with RPMI-8226 leukemia, 42.3%; with OVCAR-8 ovarian, 84.2%; in the experiment with OVCAR-5 ovarian, 89.8%; with OVCAR-4 ovarian, 75.3%; with SK-OV-3 ovarian, 121%. In addition, the growth in the experiment on IGROV1 ovarian was 103%; in the experiment with OVCAR-3 ovarian it was 70.8%; with HS 578T breast, 92.2%; in the experiment on NCI/ADR-RES ovarian, 83.4%.
Take `O=C(/C=C/c1cccs1)Nc1ncc(Cc2ccccc2F)s1`: the growth was 26.1% in the experiment on SR leukemia; 23.7% in the experiment with RPMI-8226 leukemia; 29.8% with OVCAR-8 ovarian; 34.5% in the experiment with OVCAR-5 ovarian; 48% with OVCAR-4 ovarian; 27.5% in the experiment with SK-OV-3 ovarian. For the same compound, the growth was 35.4% in the experiment on IGROV1 ovarian, -6.37% (active) in the experiment on OVCAR-3 ovarian, 16% in the experiment on HS 578T breast and 11.6% with NCI/ADR-RES ovarian.
As to `COc1ccc2[nH]c(C(=O)N3CCN(C(=O)OCc4ccc5c(Cl)cc(Cl)c(O)c5n4)CC3)cc2c1`, the growth is 2.29% (active) with SR leukemia; -27.9% (active) in the experiment on RPMI-8226 leukemia; -64.1% (active) in the experiment with OVCAR-8 ovarian; -88.7% (active) with OVCAR-5 ovarian; -69.5% (active) in the experiment with OVCAR-4 ovarian; 44.7% in the experiment with SK-OV-3 ovarian. Moreover, the growth with IGROV1 ovarian is -96.4% (active); in the experiment on OVCAR-3 ovarian it was -97.3% (active); in the experiment with HS 578T breast, -15.1% (active); in the experiment on NCI/ADR-RES ovarian, -2.44% (active).
On to `CC(O)(c1ccccc1)C(c1ccccc1)C1CCCCN1` (stereo not given), for which the growth with SR leukemia was 101%; with RPMI-8226 leukemia it was 102%; in the experiment with OVCAR-8 ovarian it was 101%; in the experiment on OVCAR-5 ovarian, 113%; with OVCAR-4 ovarian, 97.9%; with SK-OV-3 ovarian, 113%. Further, the growth is 80.5% in the experiment with IGROV1 ovarian, 105% with OVCAR-3 ovarian, 107% in the experiment with HS 578T breast and 105% in the experiment on NCI/ADR-RES ovarian.
Take `Cc1csc(Nc2nc(-c3ccccn3)nc(C(Cl)(Cl)Cl)n2)n1`: the growth in the experiment with SR leukemia was 53.2%; with RPMI-8226 leukemia, 91.5%; in the experiment on OVCAR-8 ovarian, 77.7%; in the experiment with OVCAR-5 ovarian, 108%; in the experiment with OVCAR-4 ovarian, 83.6%; in the experiment on SK-OV-3 ovarian, 97.8%. For the same compound, the growth is 82.1% in the experiment with IGROV1 ovarian, 97.4% in the experiment on OVCAR-3 ovarian, 115% in the experiment with HS 578T breast and 66.8% with NCI/ADR-RES ovarian.
On to `COC(=O)c1nc(-c2ccccc2)oc1S(=O)(=O)Cc1ccccc1`, for which the growth in the experiment with SR leukemia is -11.5% (active); in the experiment on RPMI-8226 leukemia it was 84.5%; with OVCAR-8 ovarian it was 90.1%; in the experiment with OVCAR-5 ovarian, 102%; with OVCAR-4 ovarian, 101%; in the experiment on SK-OV-3 ovarian, 97.6%. Also, the growth in the experiment on IGROV1 ovarian is 85.6%; in the experiment with OVCAR-3 ovarian it was 41.1%; in the experiment with HS 578T breast it was 110%; with NCI/ADR-RES ovarian, 97%.
On to `COc1cc(-c2nc3sccn3c2-c2ccnc(NCCNS(=O)(=O)c3ccccc3)n2)ccc1F`, for which the growth was 45.3% in the experiment on SR leukemia; 31% in the experiment on RPMI-8226 leukemia; 46.1% in the experiment with OVCAR-8 ovarian; 113% with OVCAR-5 ovarian; 52.3% in the experiment with OVCAR-4 ovarian; 52.5% with SK-OV-3 ovarian. For the same compound, the growth in the experiment with IGROV1 ovarian is 43.1%; in the experiment with OVCAR-3 ovarian, 74.9%; in the experiment with HS 578T breast, 69.6%; with NCI/ADR-RES ovarian, 47%.
